TDP-43 rescue: inhibitors of TDP-43 toxicity in yeast; yeast TDP-43 toxicity rescue, BacTiter-Glo growth, 24 h; Potency, µM (highest dose often 46.1 µM), most hits filed as activators; 45,000 tested, 0.45% active; active means well fitted activation curve with a large enough effect; further: 0% is about no effect; nearly all actives have a fitted effect of over 55% in size
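TDP-43-expressing yeast, pregrown in raffinose, seeded at OD600 0.02 in galactose medium with compound for 24 hr at 30 deg C. Growth read by BacTiter-Glo luminescence, so rescue of toxicity appears as activation.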
* = called active by the depositor; i = inactive. The full list was thinned out, with hits kept by preference. Potency means the concentration at half of the fitted maximal effect.

SMILES | TDP-43 rescue
CCN(CC)c1nc(Oc2ccc(C(=O)NN)cc2)nc(Oc2ccc(C(=O)NN)cc2)n1 | i
CSS(=O)(=O)c1cccc2cccnc12 | i
C/C(=N/NS(=O)(=O)c1ccc(C)cc1)[C@H]1C[C@@H]1c1ccccc1 | i
CN(C)C(=O)c1cn(-c2ccccc2)nc1-c1cccc([N+](=O)[O-])c1 | i
CCN(c1cccc(C)c1)C1C(=O)c2ccccc2N1C(C)=O (stereo unspecified) | i
Cc1ccc(CC2(C)C(=O)Nc3c(Cl)cccc32)cc1 (stereo unspecified) | 8.9µM*
Cc1cc(OCc2nc(-c3ccncc3)no2)cc(C)c1Cl | i
CCc1nc2c(OCCC3CCCCC3)cccn2c1N(C=O)Cc1ccccc1 | i
COc1ccc(CC(=O)OCC(=O)N2CCCC(C)C2)cc1 (stereo unspecified) | i
O=C(NCC1CC1)c1cccc2c(-c3ccc(F)c(F)c3)coc12 | 22µM*
O=C(c1c[nH]c(C(=O)N2CCN(c3ccccc3F)CC2)c1)c1cccc(Cl)c1Cl | 20µM*
COc1cccc2cc(C(=O)OCC(=O)NC3CCCC(C)C3C)c(=O)oc12 (stereo unspecified) | i
Cc1c(C(=O)NCc2ccco2)oc2ccccc12 | i
Cc1cc(C)c(S(=O)(=O)N2CCN(C(=O)c3cc4ccccc4o3)CC2)c(C)c1 | i
CCOc1ccc(S(=O)(=O)NCC2CCCO2)cc1NC(=O)c1ccccc1F (stereo unspecified) | i
COc1ccc(Cl)cc1S(=O)(=O)Nc1ccc2c(c1)n(C)c(=O)n2C | i
Cc1ccc(NC(=S)N2CCN(C(=O)c3ccccc3)CC2)c(C)c1 | i
O=C(Nc1ccc(Br)cn1)c1cccc(-c2cc3ccccc3oc2=O)c1 | i
O=C(CCC(=O)N1CCSc2ccccc21)NCc1ccccc1Cl | i
CC1(C(=O)NS(=O)(=O)C2CC2)CCN(C(=O)c2cccc(Cl)c2)C1 (stereo unspecified) | i
O=C(Nc1nnc(N2CCCCCC2)s1)Nc1ccccc1C(F)(F)F | i
CC1CCCC(NC(=O)COC(=O)c2ccc([N+](=O)[O-])o2)C1C (stereo unspecified) | 13µM*
CC(C)C(=O)N1CCCC1(C)C(=O)Nc1ccc(F)cc1 (stereo unspecified) | i
O=C1OC(Nc2nc(-c3ccc(F)cc3)cs2)c2ccccc21 (stereo unspecified) | i
COc1ccc(NC(=O)c2cc(S(=O)(=O)NCC3COc4ccccc4O3)ccc2F)cc1 (stereo unspecified) | 25µM*
SMILES | TDP-43 rescue
NC(=S)N/N=C/c1cccc(/C=N/NC(N)=S)c1 | i
O=C(Nc1ccc(N2CCOCC2)cc1)c1cc2c(s1)CCCCC2 | 16µM*
O=C(Nc1cc(S(=O)(=O)N2CCOCC2)ccc1Cl)c1ccncc1 | i
COc1ccc(CN(CC(=O)NCc2ccc(F)cc2)C(=O)CCC(=O)Nc2cc(C)ccn2)cc1 | i
COc1ccc(CNc2ncnc3c2[nH]c2cc(OC)c(OC)cc23)cc1 | i
O=C(Nc1ccc(F)cc1)C1(S(=O)(=O)c2ccc(Cl)cc2)CC1 | i
CN(c1nc2ccccc2nc1Cl)S(=O)(=O)c1ccccc1 | 13µM*
CCN(CC)c1cc(C)c2cc(NC(=O)c3ccccc3OC)ccc2n1 | i
CC(=O)c1c(C)[nH]c(C(=O)Nc2nc(-c3ccccc3)c(C)s2)c1C | i
O=C(Nc1nc2ccc3ccccc3c2s1)c1ccc(N2CCCCC2)c([N+](=O)[O-])c1 | i
CN(C)S(=O)(=O)c1ccc(NC(=O)CSc2nnc(-c3ccco3)n2N)cc1 | i
Fc1ccc(Nc2ncnc3sccc23)cc1 | 11µM*
NC(Cc1ccccc1)c1csc(Nc2ccc(C(=O)NCCCO)cn2)n1 (stereo unspecified) | i
COc1cc(/C=N/NC(=O)CN2CCCCC2)ccc1OCc1ccccc1 | i
Cc1ccc(NC(=O)c2c(C)oc3ccc(O)c(CN(C)Cc4ccccc4)c23)c(C)c1 | i
CCNC(=S)Nc1ccc(Cl)cc1 | i
NC(c1csc(Nc2ccc(C(=O)NCCCO)cn2)n1)c1ccccc1Cl (stereo unspecified) | i
N/C(=N\OC(=O)COc1ccc(Cl)cc1Cl)c1cccnc1 | i
O=C(Nc1nnc(SCc2ccccc2)s1)c1cc2c(s1)CCCC2 | i
O=C(NC(=S)NNC(=O)[C@H]1C[C@@H]1c1ccccc1)c1cccc(F)c1 | 13µM*
COc1ccc2c(c1)Cc1sc(NC(=O)c3ccccc3C)nc1-2 | i
O=C(COC(=O)c1ccc(F)cc1Cl)NC1CCCCCCC1 | i
CN(C)c1nc(Oc2ccc(/C=N/O)cc2)nc(N(C)C)n1 | 11µM*
CN(C(=O)c1cccc(COc2ccc(Cl)cc2Cl)c1)c1ccccc1 | i
O=C(NCC1CCCO1)C(c1ccccn1)N(Cc1ccccc1Cl)C(=O)CN1C(=O)c2ccccc2S1(=O)=O (stereo unspecified) | i
SMILES | TDP-43 rescue
COc1ccccc1-c1cc2nc(NCCc3ccncc3)ccn2n1 | i
CC(=O)Nc1cncc(-c2ccccc2F)n1 | i
CCCN1C(=O)S/C(=C/c2ccc(N3CCOCC3)o2)C1=O | i
COc1ccc(Br)cc1C(=O)NC(=S)Nc1ccc2[nH]c(=O)[nH]c2c1 | i
N#Cc1ccccc1NC(=O)CSc1nnc(N)s1 | i
Oc1c(Cl)cc(Cl)cc1/C=C/c1ccc2cccc(O)c2n1 | i
CNc1nc(SCc2ccccc2Cl)nc2c1CCCC2 | i
CCn1c(-c2cc(-c3ccc(C)cc3)nc3ccccc23)n[nH]c1=S | i
COC(=O)c1c(-c2cccs2)csc1NC(=O)COc1ccccc1 | i
CCC(CO)N=C1CC(C)(C)CC(=O)/C1=C(/O)CCCN1C(=O)c2ccccc2C1=O (stereo unspecified) | i
C=CCn1c(-c2ccccc2OC)n[nH]c1=S | i
O=C(CCCCCn1c(=O)c2sccc2n(Cc2ccccc2Cl)c1=O)NCc1ccc2c(c1)OCO2 | i
COc1cc2c(cc1OC)CN(C(=O)Nc1ccccc1Cl)CC2 | 13µM*
CCn1c(SCC(=O)NC2=NCCS2)nnc1C(C)NC(=O)c1ccccc1Br (stereo unspecified) | i
Cc1ccc(/C=C/C(=O)OCn2nnc3ccccc3c2=O)o1 | 14µM*
CN(C)c1ccc(-c2nc3ccccn3c2Nc2ccc3c(c2)OCCO3)cc1 | i
C[C@H](NC(=O)CCCn1nnc2ccccc2c1=O)C(=O)O | i
COCc1c(Br)c(C)nc2sc3c(=O)[nH]nnc3c12 | i
Cc1onc(-c2ccccc2)c1C(=O)NC(=S)NNC(=O)c1ccco1 | i
c1ccc(-c2nc(-c3ccco3)n3ccccc23)cc1 | 13µM*
O=C(Nc1cc(Cl)ccc1Cl)C1Cc2ccccc2O/C1=N\O (stereo unspecified) | 11µM*
CC(C1CC2CCC1C2)n1c(-c2cccs2)n[nH]c1=S (stereo unspecified) | 14µM*
CC1CC(C)CN(C(=O)CCNC(=O)Cn2ccc3ccccc3c2=O)C1 (stereo unspecified) | i
NC(=O)NC(CC(=O)NNC(=O)c1cccs1)c1ccc(Cl)cc1 (stereo unspecified) | i
COc1ccc(-c2nc(CNS(=O)(=O)c3ccc(F)cc3)cs2)cc1 | i

Screening data: PubChem, National Center for Advancing Translational Sciences (NCATS)
